# Out of some 310,000 compounds screened, about 14,000 (4.5%) showed an effect of 50% or more. The effect is printed as a negative number. What follows is part of a selection rich in strong results, with near analogues and random picks from the rest.
# Molecular target: human ether-à-go-go-related gene (hERG) potassium channel (human, UniProt Q12809)
# Test: primary screen, population patch clamp on CHO cells stably expressing hERG; higher = less effect of the substance
# 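Also: peak tail current of the secondary pulse compared with the same well before compound.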
# Chain of human ether-à-go-go-related gene (hERG) potassium channel (Q12809 whole entry, looked up): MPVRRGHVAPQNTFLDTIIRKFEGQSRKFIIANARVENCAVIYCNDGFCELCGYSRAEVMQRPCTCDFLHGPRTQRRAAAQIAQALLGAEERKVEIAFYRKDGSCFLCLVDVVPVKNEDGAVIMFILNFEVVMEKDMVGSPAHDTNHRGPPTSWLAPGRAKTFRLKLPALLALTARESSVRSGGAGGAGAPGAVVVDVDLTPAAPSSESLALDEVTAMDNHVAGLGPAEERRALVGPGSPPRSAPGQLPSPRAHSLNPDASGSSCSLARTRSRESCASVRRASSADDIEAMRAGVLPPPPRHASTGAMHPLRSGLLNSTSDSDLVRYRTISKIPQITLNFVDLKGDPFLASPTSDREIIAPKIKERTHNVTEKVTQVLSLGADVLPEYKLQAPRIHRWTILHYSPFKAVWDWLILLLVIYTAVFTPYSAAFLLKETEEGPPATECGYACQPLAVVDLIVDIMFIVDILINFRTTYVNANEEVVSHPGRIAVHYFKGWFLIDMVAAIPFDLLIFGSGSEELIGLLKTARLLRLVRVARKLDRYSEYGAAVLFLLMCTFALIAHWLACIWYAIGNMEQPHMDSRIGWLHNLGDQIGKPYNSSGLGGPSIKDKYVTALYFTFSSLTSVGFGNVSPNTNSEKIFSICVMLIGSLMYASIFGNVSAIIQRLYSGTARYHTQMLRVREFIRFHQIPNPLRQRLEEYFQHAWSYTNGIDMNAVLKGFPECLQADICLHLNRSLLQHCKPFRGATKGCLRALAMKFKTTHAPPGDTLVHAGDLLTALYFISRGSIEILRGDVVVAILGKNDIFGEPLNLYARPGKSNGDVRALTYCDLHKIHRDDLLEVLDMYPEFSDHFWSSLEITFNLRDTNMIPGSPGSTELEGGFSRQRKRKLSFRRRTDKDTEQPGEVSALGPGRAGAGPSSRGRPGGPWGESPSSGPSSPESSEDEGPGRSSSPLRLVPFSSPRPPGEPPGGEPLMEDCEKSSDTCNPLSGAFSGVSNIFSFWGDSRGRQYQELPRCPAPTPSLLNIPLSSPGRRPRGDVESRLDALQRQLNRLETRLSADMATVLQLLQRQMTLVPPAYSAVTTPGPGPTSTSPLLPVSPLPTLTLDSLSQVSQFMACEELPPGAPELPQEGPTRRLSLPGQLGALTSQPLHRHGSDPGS
row,SMILES,"hERG current change (%, negative = inhibition) at 10uM [%]"
1,CC(=O)N1CCc2cc(S(=O)(=O)CCC(=O)N3CCN(c4ccccc4)CC3)ccc21,7.15
2,CC(C)OCCCN(C)C1CCN(S(=O)(=O)c2ccc(-c3cc(C(F)(F)F)no3)s2)CC1,-54.6
3,O=C(c1ccco1)N1CCN(C(=O)c2ccc(-c3ccc(Cl)cc3)o2)CC1,-78.8
4,Cc1ccc(SCC(=O)N2CCOCC2)cc1,4.71
5,C/C(=N\NC(=O)CN1CCN(Cc2ccccc2)CC1)c1ccncc1,-35.8
6,O=C(c1ccc(Cl)cc1)N1CCN(C(=O)c2ccco2)CC1,-21
7,Cc1ccc(Nc2cc(C)c3ccc(O)cc3n2)cc1C.Cl,-58.5
8,COc1ccc([C@H]2CC(=O)C=C(c3ccc4c(c3)OCO4)C2)cc1,-22.9
9,CCOc1ccc2nc(N(CCCN(C)C)C(=O)c3ccc(C(=O)c4ccccc4)cc3)sc2c1.Cl,-35.5
10,CCOc1ccc(C(=O)Nc2c3c(nn2-c2ccc(F)cc2)CS(=O)C3)cc1 (centres unmarked),-1.14
11,CCOP(=O)(c1ccccc1)c1nc(-c2ccc(F)cc2)oc1N1CCCCC1 (centres unmarked),-56.6
12,CCN(C(=O)CSc1nnnn1-c1ccccc1OC)C1CCS(=O)(=O)C1 (centres unmarked),21.2
13,O=C(CSc1nc2cc(Cl)ccc2s1)NCc1ccc2c(c1)OCO2,0.137
14,Cc1cc(Nc2ccc3c(c2)OCCO3)n2nc(C)nc2n1,-9.32
15,COc1cccc(-n2cc(C(=O)NCCCOC(C)C)c3ccccc3c2=O)c1,-6.95
16,O=C(NCc1ccc(F)cc1)C1CCN(C(=O)NCc2ccccc2)CC1,6.31
17,CC1CN(C(=O)CSc2nnc(NC(=O)NC(C)(C)C)s2)CC(C)O1 (centres unmarked),19
18,CCOC(=O)c1ccc(NC(=O)CCc2nc(-c3cccc(C)c3)no2)cc1,7.13
19,O=C(CSCc1cccc(Br)c1)NC1CC1,-6.25
20,C=CCn1c(SCC(=O)NNC(=S)Nc2ccccc2)nnc1-c1ccccc1,15.9
21,COc1ccc(C(CNc2nc(-c3cccnc3)nc3ccccc23)N(C)C)cc1 (centres unmarked),-59.2
22,Cc1cccc(NC(=O)CN2C(=O)/C(=C3\SC(=S)N(CC4CCCO4)C3=O)c3ccccc32)c1 (centres unmarked),12.9
23,Cc1ccc2cccc(S(=O)(=O)NC3CCS(=O)(=O)C3)c2n1 (centres unmarked),-7.02
24,Cc1ccccc1NC(=O)C1CCCN(C(=O)NCc2ccccc2)C1 (centres unmarked),1.82
25,O=C(O)c1cc2c(ccc3ccccc32)o1,4.33

row,SMILES,"hERG current change (%, negative = inhibition) at 10uM [%]"
1,COc1ccc(C(c2sc3nc(C)nn3c2O)N2CCC3(CC2)OCCO3)cc1 (centres unmarked),-2.74
2,COC(=O)[C@H](CCSC)NC(=O)Nc1ccc(C)c(C)c1,-83.6
3,O=C(COc1ccccc1)Nc1ccc(CN2CCCCC2)cc1,-26.9
4,Cc1nc2c(-c3ccc(F)cc3)c(C)nn2c(C)c1CCC(=O)Nc1ccccc1F,-10.7
5,Cc1ccc(NC(=O)c2cc(S(=O)(=O)N3CCOCC3)cn2C)cc1Cl,11.2
6,Cc1ccc(NC(=O)c2cccc(S(=O)(=O)N3CCN(c4ccc(F)cc4)CC3)c2)nc1,-14.6
7,Cc1cc(=O)oc2c3c(cc(OCC(=O)NCC(=O)O)c12)OC(C)(C)CC3,19
8,Cc1cc(C)c(C(=O)COC(=O)c2nn(C)c(=O)c3ccccc23)cc1C,-30.4
9,CCCC(C)NC(=O)COC(=O)c1ccc2c(c1)C(=O)N(Cc1ccco1)C2=O (centres unmarked),15.8
10,CSc1ccc(CNc2ncc(-c3cccc([N+](=O)[O-])c3)n2C)cc1.O=C(O)C(=O)O,-66.4
11,CC(=O)N1CCC(C(=O)NCCOc2ccc(C)cc2)CC1,7.67
12,Cc1ccccc1NC(=O)c1cccc2nc3ccccc3nc12,13.8
13,Cc1cc(C)cc(OCC(=O)NNC(=O)c2ccccn2)c1,-34.6
14,Cc1ccc2nc(CSc3nnc(-c4ccco4)o3)cc(=O)n2c1,-64.9
15,COc1cccc(N2CCN(C(=O)NC3CCCCC3)CC2)c1,2.57
16,C/C(=N/NS(=O)(=O)c1ccc(C)cc1)c1ccc(NC(=O)C(F)(F)F)cc1,10.7
17,CN(Cc1ccccc1)c1nc2c(c(=O)n(C)c(=O)n2C)n1CCSc1ncccn1,-13.7
18,Cc1ccc(S(=O)(=O)N2CCC(C(=O)N3CCN(c4ccccn4)CC3)CC2)cc1,-19.4
19,Cn1cc(CN2CCCC(C(=O)Nc3ccc(-c4cccc(F)c4)cc3)C2)cn1 (centres unmarked),-43.9
20,Cc1ccccc1CN1CCNCC1.Cl,14
21,S=c1[nH]nc(-c2ccco2)n1/N=C/c1c(Cl)cccc1Cl,-10.9
22,Cl.O=C(CN1CCN(c2ccc(F)cc2)CC1)NCc1cccs1,-15.4
23,COc1ccc(NC(=S)NN(C)C(=S)Nc2ccc(OC)cc2)cc1,26.1
24,O=C(Nc1cccc(Cl)c1)N1CCN(C/C=C/c2ccccc2)CC1,-68.5
25,O=C(C[n+]1ccccc1)N/N=C/c1ccc(Cl)cc1.[Cl-],-5.76

# Source: publication PMC4336329 (PLoS ONE, 2015)
